Assay results taken from PubChem BioAssay (NCATS).
Inconclusive results are not listed. Active and inactive are the calls of the source. Unless noted, the call rests on the fitted dose curve.

Experiments:
[1] = biological target: Lysosomal acid glucosylceramidase (Homo sapiens) (UniProt P04062); assay: Glucocerebrosidase-p2 (AID 348; in the data active means potency below about 10 µM; further: potency means the concentration at half of the fitted maximal effect); details: purified GBA, blue fluorogenic substrate, 40 min
In short: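 Normal human glucocerebrosidase (0.2 nM) with blue fluorogenic substrate (80 uM final) in citrate/phosphate pH 5.9 with 10mM sodium taurocholate, 0.01% tween-20; 40 min RT, NaOH/glycine stop; fluorescence Ex 365/Em 440; AC50 from a titration from 0.6 nM upwards.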

[2] = AP1 Signaling Pathway (AID 357; active means well fitted curve in either direction with a large enough effect, not every such curve was filed as active;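 further: ME-180 reporter cells stimulated with EGF at its EC50 level; on the % scale 0 is the no-effect control and ±100 the full control effect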); details: ME-180 AP-1-bla reporter, EGF-induced, beta-lactamase ratio, 5 h; at 7.69 µM (top of the series) unless noted
In short: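 AP-1-bla ME-180 cells, Opti-MEM + 0.5% dialyzed FBS, plated overnight 37 °C. Cpd titration + EC50 EGF, 5 h 37 °C. CCF4 2.5 h RT; ex 405, em 460/530 ratio → %activity, AC50.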

[3] = biological target: Cytochrome P450 1A2 (Homo sapiens) (UniProt P05177); assay: p450-cyp1a2 (AID 410); details: recombinant CYP1A2, luciferin-ME demethylation, luminescence; series mostly up to 57 µM; further: potency means the concentration at half of the fitted maximal effect;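 on activity change, negative = inhibition: -100% = full effect of reference inhibitor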
In short: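 O-Demethylation of luciferin 6' methyl ether by human CYP1A2 is monitored as luciferase luminescence. Substrate sits at Km (100uM); enzyme is 20nM. Values are scaled to 57 uM furafylline as maximal inhibition.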

[4] = Stat Signaling Pathway (AID 446; active means well fitted curve in either direction with a large enough effect, not every such curve was filed as active;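 further: ME-180 cervical cancer cells given 40 pM IL-6 alongside compound; SIE-controlled beta-lactamase reporter measured as 460/530 nm FRET emission ratio; on the % scale 0 is the no-effect control and ±100 the full control effect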); details: ME-180 SIE beta-lactamase reporter, IL-6 stimulated, 5 h; at 7.69 µM (top of the series) unless noted
In short: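 Normalization used AC90 stimulation (300 pM IL-6) and AC90 inhibition (125 nM pan-JAK inhibitor at 40 pM IL-6). The underlying signal is SIE-driven beta-lactamase in ME-180 cells after 5 h IL-6 exposure with compound.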

[5] = biological target: Mitogen-activated protein kinase 10 (Mus musculus) (UniProt Q61831); assay: JNK3 AlphaScreen Assay (AID 530; active means well fitted curve in either direction with a large enough effect, not every such curve was filed as active;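 further: kinase came from lysate of stimulated human HepG2 cells; signal reports phosphorylation of biotinylated GST-cJun 1-79 at Ser73 with 10 µM ATP; on the % scale 0 is the no-effect control and ±100 the full control effect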); details: JNK3 lysate, c-Jun phosphorylation; series mostly up to 57.1 µM
In short: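 Phosphorylation of biotinylated GST-cJun(1-79) at Ser73 is measured by AlphaScreen proximity luminescence. Enzyme is JNK3 in HepG2 lysates activated with interleukin-1beta and tumor necrosis factor alpha; ATP is 10 uM final.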

[6] = biological target: 3',5'-cyclic-AMP phosphodiesterase 4B (Homo sapiens) (UniProt Q07343); assay: qHTS Assay for Inhibitors of PDE-IV (AID 607; active means well fitted activation curve with a large enough effect in the main read-out, with a control signal flat, not every such curve was filed as active; further: % of control where 0% means no effect); details: HEK293 ACTOne CNG channel cells, membrane potential fluorescence; series mostly up to 22.9 µM
In short: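 HEK293 ACTOne cells with CNG channel (1000/well), endogenous PDE4; membrane potential dye, compounds up to 22.9 uM final. Fluorescence Ex 535/Em 590; RO 20-1724 (100 uM final) as reference.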

[7] = biological target: Cytochrome P450 3A4 (Homo sapiens) (UniProt P08684); assay: qHTS Assay for Activators of Cytochrome P450 3A4 (AID 885; active means well fitted curve in the direction sought with a large enough effect; an effect the other way counts as inactive or inconclusive; further: nearly all actives have a fitted effect of over 65% in size; further: potency means the concentration at half of the fitted maximal effect); details: recombinant CYP3A4, Luciferin-PPXE luminescence, 60 min; series mostly up to 57.1 µM
In short: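 Human CYP3A4 dealkylates Luciferin-PPXE to luciferin, which luciferase detection converts to light. Substrate was at its KM (25uM), buffer 200mM KPO4, reaction 60 min at RT.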

[8] = qHTS Assay for Lipid Storage Modulators (AID 1519); details: Drosophila S3 cells, BODIPY lipid droplet/cell ratio, laser cytometry, cells loaded with oleic acid; for activity change, negative = inhibition: at 57.5 µM (top of the series)
In short: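 Cells seeded at 5,000 per well were treated with compounds over a concentration series and loaded with oleic acid (400 uM, as added). Lipid droplet fluorescence (488 nm excitation, 500-530 nm channel) was read by laser-scanning cytometry and normalized to 20 uM Triacsin C.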

[9] = Primary qHTS for small molecule stabilizers of the endoplasmic reticulum resident proteome: Secreted ER Calcium Modulated Protein (SERCaMP) assay (AID 1508630; active means well fitted curve in the direction sought with a large enough effect; an effect the other way counts as inactive or inconclusive; further: on the % scale 0 is the no-effect control and ±100 the full control effect); details: SH-SY5Y GLuc-SERCaMP (Gaussia luciferase released on ER calcium loss) secretion, thapsigargin, luminescence; series mostly up to 38.4 µM
In short: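 The SH-SY5Y reporter protocol was run at 3 concentrations up to 38.3 uM (primary) or 11 concentrations (follow-up): 16 h compound, 100 nM thapsigargin for 4 h, then extracellular luciferase luminescence.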

[10] = biological target: Glucocorticoid receptor (Homo sapiens) (UniProt P04150); assay: GR-EFC Redistribution (AID 451); details: CHO-K1 GR-EFC translocation, beta-gal luminescence, 2 h; further: potency means the concentration at half of the fitted maximal effect
In short: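 CHO-K1 cells stably expressing nuclear-localized β-gal enzyme acceptor and GR fused C-terminally to the enzyme donor fragment; ligand-driven nuclear translocation restores β-gal by complementation. Compounds titrated up to 46 uM final, 2 h at 37 °C; luminescence read.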

[11] = biological target: Cytochrome P450 2C19 (Homo sapiens) (UniProt P33261); assay: qHTS Assay for Inhibitors and Substrates of Cytochrome P450 2C19 (AID 899; active means well fitted curve in the direction sought with a large enough effect; an effect the other way counts as inactive or inconclusive; further: potency means the concentration at half of the fitted maximal effect; nearly all actives have a fitted effect of over 60% in size); details: recombinant CYP2C19, luciferin-H EGE luminescence; series mostly up to 57.1 µM
In short: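 NADPH-dependent conversion of Luciferin-H EGE (10uM, at KM) by 5nM enzyme in 50mM KPO4, 60 min at 37C following 10 min compound preincubation. Stopped with luciferin detection buffer; luminescence read after 20 min.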

[12] = biological target: Cytochrome P450 2D6 (Homo sapiens) (UniProt P10635); assay: qHTS Assay for Inhibitors and Substrates of Cytochrome P450 2D6 (AID 891; active means well fitted curve in the direction sought with a large enough effect; an effect the other way counts as inactive or inconclusive; further: potency means the concentration at half of the fitted maximal effect; nearly all actives have a fitted effect of over 60% in size); details: recombinant CYP2D6, luciferin-ME EGE luminescence; series mostly up to 57.1 µM
In short: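 Luminescent read-out of luciferin formed by 5 nM human CYP2D6 demethylating 30 uM Luciferin-ME EGE (Km level) over 60 min at room temperature after NADPH regeneration addition. Data normalized to full inhibition by 1.43 uM quinidine.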

[13] = biological target: Cytochrome P450 3A4 (Homo sapiens) (UniProt P08684); assay: qHTS Assay for Inhibitors and Substrates of Cytochrome P450 3A4 (AID 884; active means well fitted curve in the direction sought with a large enough effect; an effect the other way counts as inactive or inconclusive; further: on the % scale 0 is the no-effect control and ±100 the full control effect; nearly all actives have a fitted effect of over 50% in size); details: recombinant CYP3A4, Luciferin-PPXE luminescence; series mostly up to 57.1 µM
In short: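 Luminescent readout of luciferin produced by CYP3A4 (20 nM) dealkylation of Luciferin-PPXE, 25 uM (its KM). NADPH-driven reaction ran 60 min at RT after 10 min compound preincubation; data scaled to 57 uM ketoconazole as 100% inhibition.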

[14] = qHTS Assay for Identification of Small Molecule Agonists for Hypoxia Response Element Signaling Pathway (AID 914; active means well fitted activation curve with a large enough effect in the signal ratio, with a control signal flat, not every such curve was filed as active; the % refers to the signal ratio; further: % of control where 0% means no effect); details: ME-180 (cervical carcinoma) HRE-bla reporter, beta-lactamase ratio, CoCl2, 17 h; activation: stronger effect = higher value
In short: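 HRE-bla ME-180 assay for agonist-like enhancement of an EC50 CoCl2 stimulus: 17 h at 37 degrees Celsius, CCF4 for 2.5 h, ratiometric 460/530 nm signal converted to %Activity and fitted to AC50.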

[15] = measured here: cell count channel max response
[16] = measured here: lipid channel max response

Chain of Cytochrome P450 1A2 (Homo sapiens) (P05177 whole entry, looked up): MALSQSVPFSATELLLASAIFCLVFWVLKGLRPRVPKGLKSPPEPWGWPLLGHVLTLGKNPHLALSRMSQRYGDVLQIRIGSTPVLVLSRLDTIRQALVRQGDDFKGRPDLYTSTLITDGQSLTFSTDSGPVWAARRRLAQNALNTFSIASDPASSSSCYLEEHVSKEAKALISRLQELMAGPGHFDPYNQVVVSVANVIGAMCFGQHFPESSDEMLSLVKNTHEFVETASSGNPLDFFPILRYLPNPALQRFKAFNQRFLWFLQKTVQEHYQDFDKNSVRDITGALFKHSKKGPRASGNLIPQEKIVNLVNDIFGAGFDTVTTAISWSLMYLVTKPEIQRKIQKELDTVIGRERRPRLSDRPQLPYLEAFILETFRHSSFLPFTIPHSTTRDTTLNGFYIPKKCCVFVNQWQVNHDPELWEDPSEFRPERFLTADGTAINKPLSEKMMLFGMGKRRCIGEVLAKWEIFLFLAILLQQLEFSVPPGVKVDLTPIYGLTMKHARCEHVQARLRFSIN
Chain of Cytochrome P450 2D6 (Homo sapiens) (P10635 whole entry, looked up): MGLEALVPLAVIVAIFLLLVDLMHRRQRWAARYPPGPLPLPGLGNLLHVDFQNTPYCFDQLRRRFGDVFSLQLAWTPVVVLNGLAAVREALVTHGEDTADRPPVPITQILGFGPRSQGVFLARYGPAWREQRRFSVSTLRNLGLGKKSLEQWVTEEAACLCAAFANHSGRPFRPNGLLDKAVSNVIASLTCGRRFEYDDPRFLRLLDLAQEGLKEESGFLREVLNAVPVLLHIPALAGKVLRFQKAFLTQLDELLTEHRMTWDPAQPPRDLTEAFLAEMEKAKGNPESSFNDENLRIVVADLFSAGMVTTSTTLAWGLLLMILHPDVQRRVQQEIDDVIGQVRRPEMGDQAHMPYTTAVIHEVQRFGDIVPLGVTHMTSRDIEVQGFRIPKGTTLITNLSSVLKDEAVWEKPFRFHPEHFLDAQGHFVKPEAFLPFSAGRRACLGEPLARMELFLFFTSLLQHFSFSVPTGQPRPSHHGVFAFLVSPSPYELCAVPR
Chain of 3',5'-cyclic-AMP phosphodiesterase 4B (Homo sapiens) (Q07343 whole entry, looked up): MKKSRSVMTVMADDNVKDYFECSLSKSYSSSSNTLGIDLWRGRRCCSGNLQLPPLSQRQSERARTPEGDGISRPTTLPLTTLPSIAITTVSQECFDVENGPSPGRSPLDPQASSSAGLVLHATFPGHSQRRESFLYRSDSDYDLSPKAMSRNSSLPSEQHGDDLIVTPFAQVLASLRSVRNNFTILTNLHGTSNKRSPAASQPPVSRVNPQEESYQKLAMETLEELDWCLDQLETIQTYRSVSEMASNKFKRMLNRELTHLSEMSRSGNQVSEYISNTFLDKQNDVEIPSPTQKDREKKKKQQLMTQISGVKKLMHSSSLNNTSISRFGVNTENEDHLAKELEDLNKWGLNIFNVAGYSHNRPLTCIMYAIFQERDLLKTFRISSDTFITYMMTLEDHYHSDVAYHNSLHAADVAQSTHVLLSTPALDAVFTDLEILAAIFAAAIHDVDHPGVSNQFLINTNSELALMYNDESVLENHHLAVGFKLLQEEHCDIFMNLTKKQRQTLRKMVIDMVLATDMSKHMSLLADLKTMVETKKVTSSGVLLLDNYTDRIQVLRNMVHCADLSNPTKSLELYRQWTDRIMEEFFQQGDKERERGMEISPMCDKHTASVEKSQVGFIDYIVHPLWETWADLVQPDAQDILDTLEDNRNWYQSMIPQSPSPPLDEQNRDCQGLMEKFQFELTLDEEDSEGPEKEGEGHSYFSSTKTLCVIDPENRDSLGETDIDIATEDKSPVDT
Chain of Cytochrome P450 3A4 (Homo sapiens) (P08684 whole entry, looked up): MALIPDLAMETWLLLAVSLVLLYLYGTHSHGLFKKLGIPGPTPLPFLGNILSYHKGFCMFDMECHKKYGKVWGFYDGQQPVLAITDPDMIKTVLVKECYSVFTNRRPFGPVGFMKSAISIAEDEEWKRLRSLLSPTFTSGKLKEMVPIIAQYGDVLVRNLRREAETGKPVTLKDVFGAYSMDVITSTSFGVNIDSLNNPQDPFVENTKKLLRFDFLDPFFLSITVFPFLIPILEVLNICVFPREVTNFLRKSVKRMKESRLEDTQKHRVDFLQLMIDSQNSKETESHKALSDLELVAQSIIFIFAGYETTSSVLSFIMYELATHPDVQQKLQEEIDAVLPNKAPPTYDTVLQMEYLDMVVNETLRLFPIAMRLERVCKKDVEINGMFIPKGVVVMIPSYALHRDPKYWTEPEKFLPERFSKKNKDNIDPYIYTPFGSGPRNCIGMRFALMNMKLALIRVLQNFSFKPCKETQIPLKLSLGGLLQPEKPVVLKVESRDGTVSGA
Chain of Lysosomal acid glucosylceramidase (Homo sapiens) (P04062 whole entry, looked up): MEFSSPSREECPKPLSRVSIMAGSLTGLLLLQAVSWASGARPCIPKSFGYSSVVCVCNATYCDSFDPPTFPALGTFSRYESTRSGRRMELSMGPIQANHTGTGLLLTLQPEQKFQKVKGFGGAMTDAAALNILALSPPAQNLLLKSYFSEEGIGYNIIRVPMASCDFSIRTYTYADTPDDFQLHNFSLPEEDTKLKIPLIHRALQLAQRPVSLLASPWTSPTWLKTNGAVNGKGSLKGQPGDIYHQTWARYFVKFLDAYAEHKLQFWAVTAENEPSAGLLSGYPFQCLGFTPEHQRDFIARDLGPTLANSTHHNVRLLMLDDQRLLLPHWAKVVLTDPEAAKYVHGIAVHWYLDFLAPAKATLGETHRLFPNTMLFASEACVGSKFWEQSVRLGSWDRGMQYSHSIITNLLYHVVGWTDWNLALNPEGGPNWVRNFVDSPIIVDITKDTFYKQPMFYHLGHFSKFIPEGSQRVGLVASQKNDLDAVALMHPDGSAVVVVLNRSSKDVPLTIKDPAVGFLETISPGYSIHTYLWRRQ
Chain of Glucocorticoid receptor (Homo sapiens) (P04150 whole entry, looked up, the tested form may be a part): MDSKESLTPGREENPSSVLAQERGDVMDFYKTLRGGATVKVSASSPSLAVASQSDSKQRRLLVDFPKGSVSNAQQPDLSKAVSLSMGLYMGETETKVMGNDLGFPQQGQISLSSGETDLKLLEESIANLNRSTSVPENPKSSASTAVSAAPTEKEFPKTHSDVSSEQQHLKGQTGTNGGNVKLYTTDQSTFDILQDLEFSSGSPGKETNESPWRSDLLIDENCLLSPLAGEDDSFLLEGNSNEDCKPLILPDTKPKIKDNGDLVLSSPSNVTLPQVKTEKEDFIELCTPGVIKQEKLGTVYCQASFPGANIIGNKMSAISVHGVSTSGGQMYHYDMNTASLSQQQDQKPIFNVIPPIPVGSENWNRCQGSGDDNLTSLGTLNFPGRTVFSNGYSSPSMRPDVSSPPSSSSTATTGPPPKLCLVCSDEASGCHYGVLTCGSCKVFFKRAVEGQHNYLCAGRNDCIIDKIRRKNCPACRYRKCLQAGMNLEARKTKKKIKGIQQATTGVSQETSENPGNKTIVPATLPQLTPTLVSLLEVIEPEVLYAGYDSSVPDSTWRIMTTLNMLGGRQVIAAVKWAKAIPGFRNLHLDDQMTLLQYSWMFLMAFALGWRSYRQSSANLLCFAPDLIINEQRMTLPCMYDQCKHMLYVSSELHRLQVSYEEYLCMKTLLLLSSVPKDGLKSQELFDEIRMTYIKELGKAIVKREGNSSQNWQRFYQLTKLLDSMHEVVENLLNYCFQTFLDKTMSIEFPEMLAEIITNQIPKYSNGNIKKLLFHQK
Chain of Cytochrome P450 2C19 (Homo sapiens) (P33261 whole entry, looked up): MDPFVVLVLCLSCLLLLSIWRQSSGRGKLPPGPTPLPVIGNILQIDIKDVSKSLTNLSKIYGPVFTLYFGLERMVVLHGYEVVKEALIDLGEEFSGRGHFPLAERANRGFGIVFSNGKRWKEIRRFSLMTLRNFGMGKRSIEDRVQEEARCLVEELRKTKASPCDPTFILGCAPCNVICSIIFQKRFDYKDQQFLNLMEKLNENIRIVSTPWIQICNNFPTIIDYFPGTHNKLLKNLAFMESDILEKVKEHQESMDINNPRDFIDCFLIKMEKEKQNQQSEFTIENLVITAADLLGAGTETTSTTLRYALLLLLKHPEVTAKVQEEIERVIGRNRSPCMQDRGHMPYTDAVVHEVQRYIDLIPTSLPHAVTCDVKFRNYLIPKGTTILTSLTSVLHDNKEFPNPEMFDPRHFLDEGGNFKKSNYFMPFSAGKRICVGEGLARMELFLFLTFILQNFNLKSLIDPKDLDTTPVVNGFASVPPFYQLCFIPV

| Compound | Potency [1] | activity change, negative = inhibition [2] | Potency [3] | activity, negative = inhibition [4] | Potency [5] | Potency [6] | Potency [7] | activity change, negative = inhibition [8] | max response [8, 15] [%] | max response [8, 16] [%] | outcome [9] | Potency [10] | Potency [11] | Potency [12] | Potency [13] | activation [14] |
| --- | --- | --- | --- | --- | --- | --- | --- | --- | --- | --- | --- | --- | --- | --- | --- | --- |
| O=C(Nc1ccccc1)N1CCCC2(CCN(S(=O)(=O)c3ccccc3)CC2)C1 | > 11.4 µM (inactive) | -18.5% (inactive) | 15.8 µM (active) | -7.13% (inactive) | inactive | inactive | inactive | 0.932% (inactive) | 19.2 | 22 | inactive | – | – | – | – | – |
| c1ccc(C(c2ccccc2)N2CCC3(CCNCC3)CC2)cc1 | > 11.4 µM (inactive) | -10.6% (inactive) | inactive | 0.474% (inactive) | inactive | inactive | – | -5.07% (inactive) | 27.4 | 21.5 | inactive | > 46 µM (inactive) | 3.98 µM (active) | – | – | – |
| O=C(c1cccc(F)c1)N1CCC2(CC1)CN(Cc1ccccc1)C2 | > 11.4 µM (inactive) | 0.919% (inactive) | inactive | 0.079% (inactive) | inactive | inactive | – | -1.4% (inactive) | -5.75 | -4.23 | inactive | > 46 µM (inactive) | – | 5.01 µM (active) | – | – |
| CC(C)CN1CCC2(CC1)CCN(C(=O)c1cccc(F)c1)CC2 | > 11.4 µM (inactive) | -11.3% (inactive) | inactive | 0.382% (inactive) | inactive | inactive | – | 0.839% (inactive) | 1.53 | 2.51 | inactive | > 46 µM (inactive) | – | 5.01 µM (active) | – | – |
| CC(C)CN1CCC2(CC1)CCN(C(=O)c1ccncc1)CC2 | > 11.4 µM (inactive) | -3.14% (inactive) | inactive | -5.7% (inactive) | inactive | inactive | inactive | 0.393% (inactive) | 14.2 | 14.7 | inactive | > 46 µM (inactive) | – | 3.98 µM (active) | – | – |
| COc1ccccc1CN1CCC2(CC1)CCN(C(=O)c1c(C)noc1C)CC2 | > 11.4 µM (inactive) | 4.81% (inactive) | inactive | -4.2% (inactive) | inactive | inactive | – | 1.42% (inactive) | 11.3 | 18.8 | inactive | > 46 µM (inactive) | – | 7.94 µM (active) | – | – |
| N#Cc1ccc(CN2CC3(CCN(C(=O)c4cccc(F)c4)CC3)C2)cc1 | > 11.4 µM (inactive) | 20.2% (inactive) | 3.98 µM (active) | -1.68% (inactive) | – | inactive | – | -2.25% (inactive) | 2.82 | 3.31 | inactive | > 46 µM (inactive) | 2 µM (active) | – | inactive | – |
| O=C(c1csnn1)N1CCC2(CCCN(Cc3ccccc3)C2)CC1 | > 11.4 µM (inactive) | 9.34% (inactive) | inactive | -5.61% (inactive) | inactive | inactive | – | 3.37% (inactive) | 10.8 | 18 | inactive | > 46 µM (inactive) | – | 1.26 µM (active) | – | – |
| O=S(=O)(c1ccccc1)N1CCC2(CCN(Cc3ccccc3)CC2)CC1 | > 11.4 µM (inactive) | 5.55% (inactive) | inactive | 1.04% (inactive) | inactive | inactive | – | 3.53% (inactive) | 18.1 | 22.9 | inactive | > 46 µM (inactive) | – | – | – | 14.1% (inactive) |
| COCC(=O)N1CCC[C@@]2(CCN(C(c3ccccc3)c3ccccc3)C2)C1 | > 11.4 µM (inactive) | 0.34% (inactive) | 12.6 µM (active) | -0.903% (inactive) | inactive | inactive | inactive | -13.8% (inactive) | -8.5 | -21.2 | inactive | > 46 µM (inactive) | – | 6.31 µM (active) | – | – |
| O=C(c1cccc(F)c1)N1CCC2(CCN(Cc3nccs3)CC2)CC1 | > 11.4 µM (inactive) | -8.17% (inactive) | 1.58 µM (active) | -0.835% (inactive) | – | – | 15.8 µM (active) | 6.34% (inactive) | 8.7 | 20.4 | inactive | > 46 µM (inactive) | 1.58 µM (active) | – | inactive | – |
| COC(=O)N1CCC2(CCCN(Cc3ccc(C#N)cc3)C2)CC1 | > 11.4 µM (inactive) | -3.68% (inactive) | inactive | -2.36% (inactive) | inactive | inactive | inactive | -1.17% (inactive) | 13.4 | 12.9 | inactive | > 46 µM (inactive) | – | 0.316 µM (active) | – | – |
| COc1ccccc1CN1CCCC2(CCN(C(=O)c3csnn3)CC2)C1 | > 11.4 µM (inactive) | 3.73% (inactive) | inactive | 0.773% (inactive) | inactive | inactive | inactive | 6.98% (inactive) | 9.62 | 21.2 | inactive | > 46 µM (inactive) | – | – | – | 12.1% (inactive) |
| O=C(Oc1ccccc1)N1CCC2(CCCN(c3ccccn3)C2)CC1 | > 11.4 µM (inactive) | -14.7% (inactive) | 20 µM (active) | 2.71% (inactive) | inactive | inactive | inactive | 1.87% (inactive) | -15.5 | -9.96 | inactive | > 46 µM (inactive) | 7.94 µM (active) | – | – | – |
